In PubChem BioAssay (NCI):
Values joined by “and” are separate entries in the source; they are usually repeats but may differ in a detail not shown here. Identical values can stand only once. The panel holds about 83,000 compounds, 20% with a hit somewhere; the sample as a whole holds those more often.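 Cell lines were cultured in 96-well plates, exposed to a single compound concentration, and assessed for percent growth 48 hours later.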 Values without a mark were called inactive. Active and inactive are the calls of the source. How the source made its calls: active means growth percent below 10; inactive means the rest.

Test system: MDA-MB-468 breast
Experiment: NCI-60 one-dose screen, 48 h (100 = growth as untreated, 0 = no growth, -100 = all killed)
Conditions: 10 µM unless noted

Structure (SMILES)	growth
Cc1ccc(C(=O)Nc2cccc(C(F)(F)F)c2)cc1Nc1nc(-c2cnccn2)nc2c1cnn2C	104%
N#CC1c2ccccc2-c2ccccc2N1C(=O)c1ccccc1 (stereo not given)	32.9%
CC(C)CCSc1nc(NNC(N)=O)c(C#N)c(-c2ccccc2)n1	108%
c1ccc(N2N=C(c3cccc(Nc4ccncc4)c3)CC2c2ccc3c(c2)OCO3)cc1 (stereo not given)	15.1%
Cc1cn(-c2nc3c(c(NCc4ccccc4)n2)COCC3)c2cccc(C(N)=O)c12	114% [0.5 µM]
Clc1ccc2c(NCCCn3cnc4c(N5CCCC5)nc(Cl)nc43)ccnc2c1	107%
O=C(O)COCC(=O)O	93.6%
O=C1/C(=C/c2ccc(-c3ccccc3C(F)(F)F)o2)SC(=S)N1CCc1ccc(O)cc1	28.8%
Cc1nn(-c2ccc(Cl)cc2)c(C)c1N=Nc1ccc2oc(=O)ccc2c1	98.5%
CCCCNC(=O)c1ccccc1C	82.3%
Cc1cc2cn3c4cccnc4[nH]c(=O)c3c2cc1C	37.2%
O=C(/C=C/c1c(-c2ccccc2)[nH]c2ccccc12)S(=O)(=O)c1ccccc1	18.7%
CC1=C(CCC(C)N(C)Cc2ccc(OCCCN3CCCC3)cc2)C(C)(C)CCC1 (stereo not given)	-18.6% (active)
CC1=CCC2C1CC=C(C)C(CC[C@H]1[C@@](C)(O)CCC3OC(C)(C)[C@H](OC(=O)c4ccccc4)CC[C@@]31C)C2(C)C (stereo not given in full)	64.8%
CCC/C=C/C=C/C(=O)N[C@@H](Cc1cc(F)cc(F)c1)C(=O)N[C@@H]1C(=O)N2CCC[C@H]2C(=O)N2CCCC[C@H]2C(=O)N[C@@H](C)C(=O)N2C[C@H](C)C[C@H]2C(=O)O[C@H]1C	-0.457% (active)
CCC(C)/C(=C\C#N)NCCCN/C(=C/C#N)C(C)CC (stereo not given)	108%
Cc1cc2nc3c4cc([N+](=O)[O-])cc([N+](=O)[O-])c4n(CCN(C)C)c3nc2cc1C	104%
Nc1ncnc2c1c(-c1ccc(Oc3ccccc3)cc1)nn2C[C@H]1SSC[C@@H]1O	-26.7% (active)
COc1ccc(Nc2ncccc2/C=C/C(=O)c2cc(OC)c(OC)c(OC)c2)cc1	-62.1% (active)
Cc1ccc(N2C3c4ccccc4N(S(=O)(=O)c4ccc(C)cc4)C2c2ccccc2N3S(=O)(=O)c2ccc(C)cc2)cc1	120%

Structure (SMILES)	growth
CCCCCCCCCCCCCCCCCCOc1ccccc1CC(=O)OCC[N+](C)(C)C	-38.9% (active)
Oc1cccnc1CN1CCCC1	104%
C#Cc1ccc(NC(=O)c2ccc(/C=C/C(=O)c3nccn3C)cc2)c(F)c1	32.3%
COc1ccc(OC)c(/C=C2\CCc3ccccc3C2=O)c1	-5.15% (active)
COc1ccc(/C=C/c2nc3ccccc3nc2/C=C/c2ccc(OC)cc2)cc1	88.1%
Cc1nnc2c(Cc3ccccc3)nc3ccccc3n12	89.6%
Cc1nc(Nc2ncc(C(=O)Nc3c(C)cccc3Cl)s2)cc(N2CCN(CCO)CC2)n1	-4.35% (active) and -2.22% (active)
Cc1ccc(C(=O)N2C/C(=C/c3ccc(F)cc3)C(=O)/C(=C/c3ccc(F)cc3)C2)cc1	79.5%
O=C(CSc1nccc(Nc2ccc(S(=O)(=O)Nc3ccccn3)cc2)n1)c1ccc(Cl)cc1	81.2%
CN1CCCCC1CCN1c2ccccc2Sc2ccc(Cl)cc21 (stereo not given)	30.2%
Cc1ccc(C[P+](c2ccccc2)(c2ccccc2)c2ccccc2)cc1	-12.9% (active)
CN1CCN(CC(=O)Nc2ccc(-c3nc4ccccc4s3)cc2)CC1	-11.4% (active)
CCOC(=O)C1=C(N)Oc2c(sc3c(CC)cccc23)C1c1ccc(F)cc1 (stereo not given)	46.1%
Clc1cc(Cl)cc(-c2ccc(-c3ccc(/C=N/NC4=NCCN4)cc3)s2)c1	-3.62% (active)
O=C1c2cc3c(cc2-c2c1c1ccc(Cl)cc1c(=O)n2C[C@H](O)[C@@H](O)[C@H](O)CO)OCO3	-63.4% (active)
Cn1cccc1/C=C1/SC(=S)N(CCc2ccc(O)cc2)C1=O	10.3%
CC(C)(C)c1ccc(S(=O)(=O)N[C@H]2CC[C@H]3[C@@H]4CCc5cc(OS(=O)(=O)O)ccc5[C@H]4CC[C@]23C)cc1	58.6%
CCCCC/C=N/Nc1nc(C)cc(=O)[nH]1	105%
O=C1CN(CCN2CC(=O)NC(=O)C2)CC(=O)N1	94.8%
CCCCSC1=C(Cl)CN(c2ccc(Cl)cc2)C1=O	77.9%
